Key:
[1] = target: T1, MAP kinase-activated protein kinase 5 (Homo sapiens) (UniProt Q8IW41); details: at 1 µM
T1 sequence (whole entry): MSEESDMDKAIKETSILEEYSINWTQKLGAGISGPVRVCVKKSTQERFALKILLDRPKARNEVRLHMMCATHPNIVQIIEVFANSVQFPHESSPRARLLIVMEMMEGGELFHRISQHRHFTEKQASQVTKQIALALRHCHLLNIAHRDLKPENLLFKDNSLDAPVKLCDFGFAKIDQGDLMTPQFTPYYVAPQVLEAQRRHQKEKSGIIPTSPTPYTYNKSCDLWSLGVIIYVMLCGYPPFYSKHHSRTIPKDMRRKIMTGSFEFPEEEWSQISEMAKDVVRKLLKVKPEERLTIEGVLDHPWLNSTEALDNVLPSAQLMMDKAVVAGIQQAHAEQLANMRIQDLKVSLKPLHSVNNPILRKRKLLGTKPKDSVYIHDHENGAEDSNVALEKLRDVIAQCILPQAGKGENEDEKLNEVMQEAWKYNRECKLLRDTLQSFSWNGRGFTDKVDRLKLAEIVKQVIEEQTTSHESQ

[2] = target: T1, MAP kinase-activated protein kinase 5 (Homo sapiens); details: at 10 µM
[3] = target: T2, Phosphorylase b kinase gamma catalytic chain, liver/testis isoform (Homo sapiens) (UniProt P15735); details: at 10 µM
T2 sequence (whole entry): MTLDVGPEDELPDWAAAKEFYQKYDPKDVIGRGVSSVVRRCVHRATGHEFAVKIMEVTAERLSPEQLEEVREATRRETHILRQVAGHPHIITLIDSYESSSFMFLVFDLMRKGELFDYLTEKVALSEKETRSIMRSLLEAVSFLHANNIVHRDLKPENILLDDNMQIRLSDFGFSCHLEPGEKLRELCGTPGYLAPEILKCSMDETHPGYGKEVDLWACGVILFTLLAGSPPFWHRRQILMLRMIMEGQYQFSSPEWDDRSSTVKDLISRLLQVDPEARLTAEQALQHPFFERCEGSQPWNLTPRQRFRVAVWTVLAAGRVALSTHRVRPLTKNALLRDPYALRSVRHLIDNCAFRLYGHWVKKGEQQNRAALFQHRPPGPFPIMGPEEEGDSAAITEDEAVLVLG

[4] = target: Serine/threonine-protein kinase pim-2 (Homo sapiens) (UniProt Q9P1W9); details: at 10 µM
[5] = target: Serine/threonine-protein kinase PLK1 (Homo sapiens) (UniProt P53350); details: at 1 µM
[6] = target: Serine/threonine-protein kinase PLK1 (Homo sapiens) (UniProt P53350); details: at 10 µM
[7] = target: Serine/threonine-protein kinase N2 (Homo sapiens) (UniProt Q16513); details: at 1 µM
[8] = target: Serine/threonine-protein kinase N2 (Homo sapiens) (UniProt Q16513); details: at 10 µM
[9] = target: Serine/threonine-protein kinase pim-1 (Homo sapiens) (UniProt P11309); details: at 1 µM
[10] = target: Serine/threonine-protein kinase pim-1 (Homo sapiens) (UniProt P11309); details: at 10 µM
[11] = target: Serine/threonine-protein kinase pim-2 (Homo sapiens) (UniProt Q9P1W9); details: at 1 µM
[12] = target: Tyrosine-protein kinase FRK (Homo sapiens) (UniProt P42685); details: at 1 µM
[13] = target: Tyrosine-protein kinase FRK (Homo sapiens) (UniProt P42685); details: at 10 µM
[14] = target: T2, Phosphorylase b kinase gamma catalytic chain, liver/testis isoform (Homo sapiens); details: at 1 µM
[15] = target: Serine/threonine-protein kinase pim-3 (Homo sapiens) (UniProt Q86V86); details: at 1 µM
[16] = target: Serine/threonine-protein kinase pim-3 (Homo sapiens) (UniProt Q86V86); details: at 10 µM

Sequence of Serine/threonine-protein kinase PLK1 (Homo sapiens) (P53350 whole entry): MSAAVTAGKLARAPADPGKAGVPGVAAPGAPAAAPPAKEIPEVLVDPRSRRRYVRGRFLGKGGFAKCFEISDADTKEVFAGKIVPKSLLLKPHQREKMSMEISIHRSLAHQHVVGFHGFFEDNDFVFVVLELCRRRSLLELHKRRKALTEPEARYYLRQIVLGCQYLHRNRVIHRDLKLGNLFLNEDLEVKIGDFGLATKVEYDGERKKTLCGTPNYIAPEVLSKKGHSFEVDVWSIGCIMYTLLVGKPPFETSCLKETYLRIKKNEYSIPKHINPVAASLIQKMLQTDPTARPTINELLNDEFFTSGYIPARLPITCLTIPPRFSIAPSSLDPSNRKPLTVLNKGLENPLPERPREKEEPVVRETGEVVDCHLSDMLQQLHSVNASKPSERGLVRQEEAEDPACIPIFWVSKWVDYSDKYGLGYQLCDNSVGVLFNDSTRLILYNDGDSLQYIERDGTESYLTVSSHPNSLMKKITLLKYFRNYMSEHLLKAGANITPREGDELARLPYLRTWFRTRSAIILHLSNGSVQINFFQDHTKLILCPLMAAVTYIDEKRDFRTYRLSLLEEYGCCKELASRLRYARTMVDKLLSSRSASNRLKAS
Sequence of Serine/threonine-protein kinase pim-1 (Homo sapiens) (P11309 whole entry, looked up): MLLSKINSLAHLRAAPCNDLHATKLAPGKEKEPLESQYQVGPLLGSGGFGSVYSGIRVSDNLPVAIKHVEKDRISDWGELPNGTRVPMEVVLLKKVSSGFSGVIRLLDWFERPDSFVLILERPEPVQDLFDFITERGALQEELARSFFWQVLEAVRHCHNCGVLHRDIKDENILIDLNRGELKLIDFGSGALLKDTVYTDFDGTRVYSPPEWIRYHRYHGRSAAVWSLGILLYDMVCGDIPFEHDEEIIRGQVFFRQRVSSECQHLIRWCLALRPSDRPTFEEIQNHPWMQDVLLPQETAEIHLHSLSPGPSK
Sequence of Tyrosine-protein kinase FRK (Homo sapiens) (P42685 whole entry, canonical isoform): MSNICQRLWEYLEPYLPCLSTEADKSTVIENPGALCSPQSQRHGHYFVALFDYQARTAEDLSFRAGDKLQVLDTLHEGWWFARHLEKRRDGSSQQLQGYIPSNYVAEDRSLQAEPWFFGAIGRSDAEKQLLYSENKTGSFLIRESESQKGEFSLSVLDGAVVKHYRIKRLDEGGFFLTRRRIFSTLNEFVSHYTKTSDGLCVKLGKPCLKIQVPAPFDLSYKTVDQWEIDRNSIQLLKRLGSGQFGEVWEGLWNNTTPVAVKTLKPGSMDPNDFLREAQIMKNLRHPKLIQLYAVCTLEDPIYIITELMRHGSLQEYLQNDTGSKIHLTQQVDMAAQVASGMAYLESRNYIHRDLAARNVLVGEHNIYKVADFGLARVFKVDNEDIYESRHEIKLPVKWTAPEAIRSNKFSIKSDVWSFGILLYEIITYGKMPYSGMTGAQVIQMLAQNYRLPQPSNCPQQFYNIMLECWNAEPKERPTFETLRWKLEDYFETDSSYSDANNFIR
Sequence of Serine/threonine-protein kinase N2 (Homo sapiens) (Q16513 whole entry, looked up): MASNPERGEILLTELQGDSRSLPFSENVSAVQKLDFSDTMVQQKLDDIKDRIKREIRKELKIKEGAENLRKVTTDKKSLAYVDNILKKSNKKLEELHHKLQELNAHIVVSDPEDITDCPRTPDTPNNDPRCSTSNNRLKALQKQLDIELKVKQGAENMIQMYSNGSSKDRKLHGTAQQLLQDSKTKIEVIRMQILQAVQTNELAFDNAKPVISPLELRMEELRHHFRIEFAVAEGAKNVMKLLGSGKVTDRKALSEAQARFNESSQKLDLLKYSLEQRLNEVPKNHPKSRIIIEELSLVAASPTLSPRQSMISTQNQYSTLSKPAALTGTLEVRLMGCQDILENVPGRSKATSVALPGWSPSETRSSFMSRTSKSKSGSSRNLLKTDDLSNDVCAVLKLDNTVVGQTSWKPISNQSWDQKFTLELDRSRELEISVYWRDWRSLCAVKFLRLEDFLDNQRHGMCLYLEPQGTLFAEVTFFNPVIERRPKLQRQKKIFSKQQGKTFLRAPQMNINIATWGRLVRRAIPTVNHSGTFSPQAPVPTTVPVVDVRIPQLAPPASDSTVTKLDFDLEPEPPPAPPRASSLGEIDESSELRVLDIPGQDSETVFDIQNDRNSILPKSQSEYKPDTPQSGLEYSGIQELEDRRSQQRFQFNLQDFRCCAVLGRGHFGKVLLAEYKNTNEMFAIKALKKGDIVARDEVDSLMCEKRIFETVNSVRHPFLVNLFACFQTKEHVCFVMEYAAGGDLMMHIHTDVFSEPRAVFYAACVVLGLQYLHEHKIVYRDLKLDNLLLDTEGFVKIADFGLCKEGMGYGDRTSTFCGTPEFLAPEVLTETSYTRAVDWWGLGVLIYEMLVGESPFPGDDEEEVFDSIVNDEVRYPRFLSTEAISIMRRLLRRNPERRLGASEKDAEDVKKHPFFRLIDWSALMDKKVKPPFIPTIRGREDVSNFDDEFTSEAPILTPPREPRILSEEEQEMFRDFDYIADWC
Sequence of Serine/threonine-protein kinase pim-2 (Homo sapiens) (Q9P1W9 whole entry, looked up): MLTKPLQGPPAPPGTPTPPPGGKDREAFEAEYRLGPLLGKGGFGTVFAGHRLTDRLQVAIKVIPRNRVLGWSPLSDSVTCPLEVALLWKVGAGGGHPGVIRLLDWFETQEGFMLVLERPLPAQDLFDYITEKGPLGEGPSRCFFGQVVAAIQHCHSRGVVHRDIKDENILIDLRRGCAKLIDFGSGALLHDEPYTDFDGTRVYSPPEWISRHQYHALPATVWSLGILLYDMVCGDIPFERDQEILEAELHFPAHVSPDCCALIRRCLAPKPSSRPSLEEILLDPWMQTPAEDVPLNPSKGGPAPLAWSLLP

| Structure (SMILES) | residual activity [1] | residual activity [2] | residual activity [3] | residual activity [4] | residual activity [5] | residual activity [6] | residual activity [7] | residual activity [8] | residual activity [9] | residual activity [10] | residual activity [11] | residual activity [12] | residual activity [13] | residual activity [14] | residual activity [15] | residual activity [16] |
| --- | --- | --- | --- | --- | --- | --- | --- | --- | --- | --- | --- | --- | --- | --- | --- | --- |
| CC(C)N(CCC(=O)c1ccc2ccccc2c1)Cc1ccccc1 | 82% | 72% | 80% | 127% | 69% | 64% |  |  |  |  |  |  |  |  |  |  |
| O=C1NC(=O)C(c2cn(CCCn3ccnc3)c3ccccc23)=C1Nc1ccccc1 |  | 59% |  | 54% | 76% | 64% | 26% | 11% | 65% | 18% | 77% |  |  |  |  |  |
| O=C1Cc2c([nH]c3ccc([N+](=O)[O-])cc23)-c2ccccc2N1 | 80% | 81% |  | 117% | 105% | 100% |  |  |  |  | 119% | 67% | 46% |  |  |  |
| COc1cc2ncnc(Nc3cccc(Cl)c3)c2cc1OC |  |  | 107% |  | 112% |  |  | 76% | 62% | 48% | 121% | 53% | 6% | 104% | 112% | 101% |
| COc1ccc(CNC(=O)Nc2ncc([N+](=O)[O-])s2)cc1 |  |  | 107% | 135% | 64% | 76% |  | 81% | 116% | 109% | 134% |  |  | 122% |  |  |
| CCN(CC)CCNC(=O)c1c(C)[nH]c(/C=C2\C(=O)Nc3ccc(Cl)cc32)c1C | 97% | 49% | 2% |  |  | 55% | 52% | 18% |  |  |  | 31% | 1% | 8% |  | 75% |
| CCN1/C(=C/C(C)=O)Sc2ccc(OC)cc21 |  |  |  |  |  |  |  |  | 25% | 4% |  |  |  |  | 51% | 11% |
| CCCCc1c(-c2ccc(O)cc2)[nH]c2nccnc12 |  |  |  |  | 82% | 87% | 87% | 85% |  |  | 140% | 59% | 25% |  |  |  |
| Cn1sc(=O)n(Cc2ccccc2)c1=O |  |  | 98% | 143% | 69% | 70% | 91% | 84% |  | 95% |  | 88% | 92% | 90% | 80% | 85% |
| Nc1nc(Nc2ccc(S(N)(=O)=O)cc2)nn1C(=O)c1c(F)cccc1F | 101% | 70% | 107% | 73% |  |  | 81% | 32% | 71% | 52% | 99% |  | 38% | 100% | 99% | 102% |
| CCOc1nc(NC(=O)Cc2cc(OC)ccc2OC)cc(N)c1C#N |  |  |  |  |  |  |  | 82% |  |  | 142% |  | 74% | 118% |  |  |
| Fc1ccc(-c2nc3n(c2-c2ccncc2)CCS3)cc1 |  |  |  |  | 91% | 82% |  |  | 91% | 73% | 128% | 99% | 51% |  | 94% | 98% |

Reference: ChEMBL document CHEMBL2218924, “A broad activity screen in support of a chemogenomic map for kinase signalling research and drug discovery” (Biochem J, 2013)
